# Test results: PubChem BioAssay AID1159580 (chemical genetic matrix, 2015)
# The whole screen tested about 5,500 compounds, of which about 2,000 (36%) were called active. Roughly 18% stayed inconclusive and do not appear here. The list shows a part of the results. A number with no mark means an inactive call. No stated cut-off is given here; in the data, active means normalized growth mostly below about 0.91 (no sharp cut-off); inconclusive means no clear call, values can overlap the other calls; inactive means mostly above about 0.92.
# Assay: chemical genetic growth profiling, strain panel (AID 1159580);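 further: tested at 20 µM; growth read once vehicle control cultures reached saturation at 30 °C; 1 = growth at the plate median or of vehicle wells; lower values mean less growth of the strain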
# Details: growth OD
compound,measurement,setting,value
CC(=O)Oc1ccc(Cl)c2cccnc12,normalized growth,"S. cerevisiae deletion strains, locus YJL187C, strain SWE1, active compounds read low",0.0588 (active)
same,normalized growth,"S. cerevisiae deletion strains, locus YJR043C, strain POL32, active compounds read low",0.0605 (active)
same,normalized growth,"S. cerevisiae deletion strains, locus YJR075W, strain HOC1, active compounds read low",0.0612 (active)
same,normalized growth,"S. cerevisiae deletion strains, locus YKL009W, strain mrt4, active compounds read low",0.0837 (active)
same,normalized growth,"S. cerevisiae deletion strains, locus YKL068W, active compounds read low",0.061 (active)
same,normalized growth,"S. cerevisiae deletion strains, locus YKL085W, strain MDH1 (second series), active compounds read low",0.0554 (active)
same,normalized growth,"S. cerevisiae deletion strains, locus YKL085W, strain MDH1, active compounds read low",0.0554 (active)
same,normalized growth,"S. cerevisiae deletion strains, locus YKL160W, strain elf1, active compounds read low",0.058 (active)
same,normalized growth,"S. cerevisiae deletion strains, locus YKL190W, strain CNB1, active compounds read low",0.0452 (active)
same,normalized growth,"S. cerevisiae deletion strains, locus YKR001C, strain vps1, active compounds read low",0.0643 (active)
same,normalized growth,"S. cerevisiae deletion strains, locus YKR026C, strain gcn3, active compounds read low",0.0619 (active)
same,normalized growth,"S. cerevisiae deletion strains, locus YKR091W, strain srl3, active compounds read low",0.0618 (active)
same,normalized growth,"S. cerevisiae deletion strains, locus YLL001W, strain dnm1, active compounds read low",0.0631 (active)
same,normalized growth,"S. cerevisiae deletion strains, locus YLL026W, active compounds read low",0.0596 (active)
same,normalized growth,"S. cerevisiae deletion strains, locus YLL041C, strain sdh2, active compounds read low",0.0561 (active)
same,normalized growth,"S. cerevisiae deletion strains, locus YLR027C, strain aat2, active compounds read low",0.0554 (active)
same,normalized growth,"S. cerevisiae deletion strains, locus YLR039C, strain RIC1, active compounds read low",0.0795 (active)
same,normalized growth,"S. cerevisiae deletion strains, locus YLR058C, strain SHM2, active compounds read low",0.0497 (active)
same,normalized growth,"S. cerevisiae deletion strains, locus YLR102C, strain apc9, active compounds read low",0.0628 (active)
same,normalized growth,"S. cerevisiae deletion strains, locus YLR221C, strain rsa3, active compounds read low",0.061 (active)
same,normalized growth,"S. cerevisiae deletion strains, locus YLR258W, strain gsy2, active compounds read low",0.0582 (active)
same,normalized growth,"S. cerevisiae deletion strains, locus YLR262C, strain YPT6 (second series), active compounds read low",0.0745 (active)
same,normalized growth,"S. cerevisiae deletion strains, locus YLR262C, strain YPT6, active compounds read low",0.0956 (active)
same,normalized growth,"S. cerevisiae deletion strains, locus YLR268W, strain sec22, active compounds read low",0.0707 (active)
same,normalized growth,"S. cerevisiae deletion strains, locus YLR320W, strain mms22, active compounds read low",0.074 (active)
same,normalized growth,"S. cerevisiae deletion strains, locus YLR330W, strain CHS5, active compounds read low",0.0507 (active)
same,normalized growth,"S. cerevisiae deletion strains, locus YLR342W, strain FKS1 (second series), active compounds read low",0.0702 (active)
same,normalized growth,"S. cerevisiae deletion strains, locus YLR342W, strain FKS1, active compounds read low",0.0632 (active)
same,normalized growth,"S. cerevisiae deletion strains, locus YLR357W, strain rsc2, active compounds read low",0.13 (active)
same,normalized growth,"S. cerevisiae deletion strains, locus YLR370C, strain arc18, active compounds read low",0.0627 (active)
same,normalized growth,"S. cerevisiae deletion strains, locus YLR371W, strain rom2, active compounds read low",0.0668 (active)
same,normalized growth,"S. cerevisiae deletion strains, locus YLR384C, strain iki3, active compounds read low",0.0595 (active)
same,normalized growth,"S. cerevisiae deletion strains, locus YLR418C, strain cdc73, active compounds read low",0.101 (active)
same,normalized growth,"S. cerevisiae deletion strains, locus YML016C, strain PPZ1, active compounds read low",0.0485 (active)
same,normalized growth,"S. cerevisiae deletion strains, locus YML032C, strain rad52, active compounds read low",0.0749 (active)
same,normalized growth,"S. cerevisiae deletion strains, locus YML120C, strain ndi1, active compounds read low",0.0578 (active)
same,normalized growth,"S. cerevisiae deletion strains, locus YML124C, strain tub3, active compounds read low",0.0617 (active)
same,normalized growth,"S. cerevisiae deletion strains, locus YMR058W, strain fet3, active compounds read low",0.0625 (active)
same,normalized growth,"S. cerevisiae deletion strains, locus YMR078C, strain ctf18, active compounds read low",0.0737 (active)
same,normalized growth,"S. cerevisiae deletion strains, locus YMR125W, strain sto1, active compounds read low",0.081 (active)
same,normalized growth,"S. cerevisiae deletion strains, locus YMR129W, active compounds read low",0.0589 (active)
same,normalized growth,"S. cerevisiae deletion strains, locus YMR205C, strain PFK2, active compounds read low",0.0841 (active)
same,normalized growth,"S. cerevisiae deletion strains, locus YMR223W, strain ubp8, active compounds read low",0.069 (active)
same,normalized growth,"S. cerevisiae deletion strains, locus YMR231W, strain pep5, active compounds read low",0.0641 (active)
same,normalized growth,"S. cerevisiae deletion strains, locus YMR307W, strain GAS1, active compounds read low",0.122 (active)
same,normalized growth,"S. cerevisiae deletion strains, locus YNL067W, strain RPL9B, active compounds read low",0.0485 (active)
same,normalized growth,"S. cerevisiae deletion strains, locus YNL071W, strain lat1, active compounds read low",0.0618 (active)
same,normalized growth,"S. cerevisiae deletion strains, locus YNL153C, strain GIM3, active compounds read low",0.048 (active)
same,normalized growth,"S. cerevisiae deletion strains, locus YNL209W, strain ssb2, active compounds read low",0.0585 (active)
same,normalized growth,"S. cerevisiae deletion strains, locus YNL233W, strain BNI4, active compounds read low",0.0581 (active)
same,normalized growth,"S. cerevisiae deletion strains, locus YNL248C, strain rpa49, active compounds read low",0.0904 (active)
same,normalized growth,"S. cerevisiae deletion strains, locus YNL250W, strain rad50, active compounds read low",0.127 (active)
same,normalized growth,"S. cerevisiae deletion strains, locus YNL271C, strain bni1, active compounds read low",0.0631 (active)
same,normalized growth,"S. cerevisiae deletion strains, locus YNL298W, strain CLA4, active compounds read low",0.0622 (active)
same,normalized growth,"S. cerevisiae deletion strains, locus YNL307C, strain MCK1, active compounds read low",0.0688 (active)
same,normalized growth,"S. cerevisiae deletion strains, locus YNL322C, strain KRE1 (second series), active compounds read low",0.0653 (active)
same,normalized growth,"S. cerevisiae deletion strains, locus YNR049C, strain mso1, active compounds read low",0.06 (active)
same,normalized growth,"S. cerevisiae deletion strains, locus YNR052C, strain pop2, active compounds read low",0.0622 (active)
same,normalized growth,"S. cerevisiae deletion strains, locus YOL012C, strain htz1",0.23
same,normalized growth,"S. cerevisiae deletion strains, locus YOL147C, strain pex11, active compounds read low",0.0595 (active)
same,normalized growth,"S. cerevisiae deletion strains, locus YOR001W, strain rrp6, active compounds read low",0.0713 (active)
same,normalized growth,"S. cerevisiae deletion strains, locus YOR061W, strain CKA2, active compounds read low",0.0492 (active)
same,normalized growth,"S. cerevisiae deletion strains, locus YOR069W, strain VPS5, active compounds read low",0.0514 (active)
same,normalized growth,"S. cerevisiae deletion strains, locus YOR070C, strain gyp1, active compounds read low",0.0596 (active)
same,normalized growth,"S. cerevisiae deletion strains, locus YOR080W, strain dia2, active compounds read low",0.064 (active)
same,normalized growth,"S. cerevisiae deletion strains, locus YOR083W, strain WHI5, active compounds read low",0.0594 (active)
same,normalized growth,"S. cerevisiae deletion strains, locus YOR106W, strain vam3, active compounds read low",0.0646 (active)
same,normalized growth,"S. cerevisiae deletion strains, locus YOR136W, strain idh2, active compounds read low",0.0755 (active)
same,normalized growth,"S. cerevisiae deletion strains, locus YOR144C, strain elg1, active compounds read low",0.0602 (active)
same,normalized growth,"S. cerevisiae deletion strains, locus YOR184W, strain ser1, active compounds read low",0.0785 (active)
same,normalized growth,"S. cerevisiae deletion strains, locus YOR265W, strain rbl2, active compounds read low",0.0601 (active)
same,normalized growth,"S. cerevisiae deletion strains, locus YOR270C, strain vph1, active compounds read low",0.104 (active)
same,normalized growth,"S. cerevisiae deletion strains, locus YOR290C, strain snf2, active compounds read low",0.0601 (active)
same,normalized growth,"S. cerevisiae deletion strains, locus YOR316C, strain cot1, active compounds read low",0.0595 (active)
same,normalized growth,"S. cerevisiae deletion strains, locus YPL051W, strain arl3, active compounds read low",0.0618 (active)
same,normalized growth,"S. cerevisiae deletion strains, locus YPL055C, strain LGE1, active compounds read low",0.0661 (active)
same,normalized growth,"S. cerevisiae deletion strains, locus YPL078C, strain atp4, active compounds read low",0.0648 (active)
same,normalized growth,"S. cerevisiae deletion strains, locus YPL106C, strain sse1, active compounds read low",0.0984 (active)
same,normalized growth,"S. cerevisiae deletion strains, locus YPL240C, strain hsp82, active compounds read low",0.0604 (active)
same,normalized growth,"S. cerevisiae deletion strains, locus YPL241C, strain CIN2, active compounds read low",0.0494 (active)
same,normalized growth,"S. cerevisiae deletion strains, locus YPR119W, strain clb2, active compounds read low",0.0672 (active)
same,normalized growth,"S. cerevisiae deletion strains, locus YPR141C, strain kar3, active compounds read low",0.0666 (active)
same,normalized growth,"S. cerevisiae deletion strains, locus YPR163C, strain tif3, active compounds read low",0.0706 (active)
same,normalized growth,"S. cerevisiae deletion strains, locus YPR167C, strain met16, active compounds read low",0.0624 (active)
same,normalized growth,"S. cerevisiae deletion strains, strain wtn01, active compounds read low",0.0713 (active)
same,normalized growth,"S. cerevisiae strains, strain wild type, active compounds read low",0.0465 (active)
